In ChEMBL document CHEMBL4513216, “Probing the Open Global Health Chemical Diversity Library for Multistage-Active Starting Points for Next-Generation Antimalarials” (ACS Infect Dis, 2020):
In all, about 69,000 compounds went through this assay and about 8,600 (12%) showed an effect of 50% or more. For the sample, strong results were picked, then their nearest neighbours and some compounds at random.

System: Plasmodium berghei
Assay: Screen against P. berghei liver stage (PbLuc), transformed with Luciferase, at 10uM
Assay type: functional, HepG2
Conditions: tested at 10 uM

Row | Compound | INHIBITION [%]
1 | Fc1cc(CN2CCCC2Cn2cncn2)c2ncccc2c1 (stereo not drawn) | 11.8
2 | O=C(Nc1ccccn1)c1ccc(F)c(S(=O)(=O)NC2CC2)c1 | 4.34
3 | CN(C)c1ncc(CNC2CC(=O)N(CCc3cccc(Cl)c3)C2)s1 (stereo not drawn) | 53.9
4 | CCc1nc(CN(C)C2CCN(CCOc3ccccc3)C2)no1 (stereo not drawn) | -0.219
5 | Cc1cc(C)nc(C2CCN(C(=O)CO)CC2)n1 | 26.65
6 | Fc1cnc(N2CCC3(CC2)CN(Cc2ccccn2)CCO3)nc1 | -3.51
7 | Cc1ccc(CN2CCC(F)(F)C3(CCN(c4cnccn4)C3)C2)o1 (stereo not drawn) | 35.1
8 | Cc1cc(NC(=O)CN2CCC(N(C)Cc3ncc(C)o3)C2)n(C)n1 (stereo not drawn) | -29.9
9 | O=C(CCn1cncn1)NCC1CCOC1 (stereo not drawn) | 54.5
10 | CC(C)(O)CCc1cccc(C(=O)N2Cc3cnn(CCO)c3C2)c1 | 14
11 | Cc1c2nnn(CC(=O)N(C)C)c(=O)c2nn1C | 69.4
12 | Cc1nc(C2CCCNC2)cc(N2CCc3nc(N)sc3C2)n1 (stereo not drawn) | 53.6
13 | CC(=O)N1CCCN(C(=O)NC(C)Cn2cccn2)CC1 (stereo not drawn) | 21.6
14 | Cc1ccc(F)cc1C(=O)N1CCN(S(C)(=O)=O)[C@@H](C)C1 | -2.23
15 | CC(Cn1ccnc1)NC(=O)N1CCN(Cc2cccs2)CC1 (stereo not drawn) | 49.1
16 | COc1ccc(CCNC(=O)Cn2ncc3c2c(C)nn3C)cc1 | 28.4
17 | Cc1nc(C(=O)N2CCN(c3ccc(Cl)c(Cl)c3)CC2)cs1 | 90.3
18 | CN(C)C(=O)C1CCN(Cc2csc(C(C)(C)C)n2)CC1 | 56.4
19 | Cc1nn(C)cc1CN(C)c1nccc(-c2cn(C)nc2C)n1 | 28
20 | CC(C)Nc1nc(O)cc(C(C)n2ncc3ccccc3c2=O)n1 (stereo not drawn) | 29.9
21 | O=C(NC1CCC(O)CC1)c1cnc2c(cnn2C2CCCC2)c1 (stereo not drawn) | 11.3
22 | CC(C)c1noc(CCC(=O)Nc2cc(F)ccc2F)n1 | 34
23 | Cc1ccc(N2CCC3(CN(Cc4ccncc4)CCC3(F)F)C2)nn1 (stereo not drawn) | 89.1

Row | Compound | INHIBITION [%]
24 | COCCN1CCCn2c(nc(CNS(C)(=O)=O)cc2=O)C1 | 25.8
25 | CCCN1CCCC1Cn1nc(C)cc1C (stereo not drawn) | 34.35
26 | Cc1cn2c(n1)CCC(NC(=O)c1nc(C)ncc1Cl)C2 (stereo not drawn) | 30.3
27 | CN(C)[C@@H]1CCN(C(=O)c2cccc(C#N)c2)[C@H]1Cc1cnn(C)c1 | 27.6
28 | CCc1noc(CN2C[C@@H]3CC[C@H]2CN(C2Cc4ccccc4C2)C3)n1 | 12.8
29 | CNCc1cn(C2CCN(C(=O)NCc3ccco3)CC2)nn1 | 71.2
30 | CC(=O)N1CCSCC1c1ccc(C)o1 (stereo not drawn) | -13.8
31 | CC1CCCCN1C(=O)COc1nc(C(C)(C)C)no1 (stereo not drawn) | -29.2
32 | CNC(=O)C1CCN(c2cc(C3CCNCC3)nc(C)n2)C1 (stereo not drawn) | 26.4
33 | c1ccc(-c2noc3c2CN(CC2CC2)CC3)cc1 | 2.3
34 | CCS(=O)(=O)N1Cc2nccn2CC(Cn2cncn2)C1 (stereo not drawn) | 20.6
35 | Cc1nc(C(=O)N2CCCC2c2noc(C)n2)c[nH]1 (stereo not drawn) | 0.914
36 | Cc1cnc(CN2CCCC(c3cc(C)[nH]n3)C2)cn1 (stereo not drawn) | 35.9
37 | CCOc1ccccc1CNC(=O)N(CC)C(C)c1cccnc1 (stereo not drawn) | -1.25
38 | Cc1cc(C)n(CC2CCCN2C(=O)c2ccc(N(C)C)nn2)n1 (stereo not drawn) | 38.8
39 | CC(C)CN1C(=O)CO[C@@H]2CN(C(=O)N3CCOCC3)C[C@H]21 | 29
40 | Cn1ncc2c1C(COCC1CC1)N(C(=O)c1ccncn1)CC2 (stereo not drawn) | 47.4
41 | Cc1ccnc(OC[C@@]23CCO[C@@H]2CCN(c2ncc(F)cn2)C3)n1 | 16.9
42 | CCN(CC)C(=O)c1ccc(CNc2cncc(-n3cccn3)n2)cc1 | 29.4
43 | CCc1ccc(S(=O)(=O)Nc2ccn(CC(=O)OC)n2)cc1 | -74
44 | CCN(CC)Cc1nc(Cc2cccc(C(F)(F)F)c2)no1 | 26.7
45 | COc1ccnc(N2CCN(C(=O)c3csc(C)n3)CC2)n1 | -12.6
46 | N#Cc1ccc(C(=O)N2CCC(c3ncc[nH]3)CC2)cn1 | 51.2

Row | Compound | INHIBITION [%]
47 | CNc1cc(C2CCCNC2)nc(C)n1 (stereo not drawn) | 16.4875
48 | O=C(CCC(=O)N1CCC(c2noc3cc(F)ccc23)CC1)NC1CC1 | 10.5
49 | Cc1ccc(N2CCC3(CN(Cc4cccs4)CCC3(F)F)C2)nn1 (stereo not drawn) | 61.3
50 | CCN(C(=O)NCc1ccc(C)cc1OC)C(C)c1cccnc1 (stereo not drawn) | 29.8
51 | CCn1ccc2ccnc(CC3CN(C(=O)Cn4ccnc4C)C3)c21 | 6.26
52 | CN(Cc1cccnc1)[C@@H]1CN(Cc2ccccn2)[C@@H]2CCCO[C@H]12 | 30.3
53 | O=C(O)c1ccccc1CN1CCOC(CCc2ccncn2)C1 (stereo not drawn) | 20.8
54 | Cc1nc(CNC2CC(=O)N(CCc3cccc(Cl)c3)C2)c[nH]1 (stereo not drawn) | 43.4
55 | Cc1ccc(C2CN(CCCS(=O)(=O)C(C)C)CCO2)c(C)c1 (stereo not drawn) | -20.3
56 | CN1CCC(NC(=O)Cc2csc(C(C)(C)C)n2)CC1 | 47.2
57 | CC(=O)N1CCN(c2cc(C3CCNCC3)ccn2)CC1 | 7.19
58 | O=C1CN(Cc2occc2C(=O)NCCc2ccc(F)cc2)CCN1 | 8.41
59 | O=C(c1sccc1C1CC1)N1CCCN(Cc2cscn2)CC1 | -4.16
60 | CCN1CCN(C(=O)NCc2cc[nH]n2)CC1 | -29.7
61 | COCCn1cc(CC(=O)Nc2nc3c(s2)CCC3)c2ccccc21 | -51.3
62 | CN(Cc1ccno1)C(=O)c1cccc(CC2CCNCC2)c1 | 70.4
63 | Cc1ccccc1C(N)c1ccncc1 (stereo not drawn) | -1.38
64 | Cn1cnc(S(=O)(=O)N2CCSC3(CCCCC3)C2)c1 | -37.8
65 | CCOC(=O)[C@]12CCCN(Cc3ccsc3)C[C@H]1CN(CCOC)C2 | -74.6
66 | CN(CCC#N)C(=O)CCOc1cccc(F)c1 | -13.4
67 | Cc1cccc(C)c1Oc1ncccc1CNC(=O)C1COC(=O)N1 (stereo not drawn) | 53.8
68 | CCc1cc(CN2C[C@@H]3CC[C@H]2CN(C2Cc4ccccc4C2)C3)on1 | 57.1
69 | CCN1CCC2(C=C(C(=O)NC3CC3)c3ccccc32)CC1 | 12.4

Row | Compound | INHIBITION [%]
70 | COc1ccc(C(=O)C2CCCN(Cc3ccccc3O)C2)c(OC)c1 (stereo not drawn) | -20.5
71 | CN1CC[C@H]2CN(C(=O)c3csc(Cc4ccccc4)n3)C[C@H]21 | 22.9
72 | COc1ccccc1CN(C)c1nccc(-c2cn(C)nc2C)n1 | 82.3
73 | CCC1CCCCN1C(=O)CCn1cnc2sccc2c1=O (stereo not drawn) | 25.4
74 | Cc1cc(C(=O)NCc2ccc(F)cc2)c2c(C3CCNC3)noc2n1 (stereo not drawn) | 41.6
75 | CCOC(=O)[C@]12CCCN(Cc3cccs3)C[C@H]1CN(C(C)C)C2 | 64.3
76 | CCOCCNC(=O)Nc1cccc(-c2nccn2C)c1 | -21.8
77 | CCN(CC)c1ncc(Cl)c(C(=O)NC2CCC(O)CC2)n1 (stereo not drawn) | 60.1
78 | COc1cc(CNc2nncs2)cc(OC)c1OC | 80.8
79 | CCn1ccnc1CN1CCN(CCC(=O)NC2CCCCC2)CC1 | -1.65
80 | Cc1cnn(CC2CCCN2CCCS(C)(=O)=O)c1 (stereo not drawn) | 13.3
81 | Cc1cc(C)n(CCCNC(=O)C(C)NC(=O)CC2CCCCC2)n1 (stereo not drawn) | -7.98
82 | CNc1ncc(CN(C)C(=O)c2cccc(CC3CCNCC3)c2)cn1 | 19.1
83 | CCOCCOC(C)C(=O)Nc1ccc2ccn(CC(=O)NC)c2c1 (stereo not drawn) | 13.9
84 | O=C(O)[C@@H]1CN(C(=O)CCCc2ccc(F)cc2)C[C@H]1C1CC1 | -14.2
85 | CC(C)CN(CC(O)c1ccc(F)cc1)C(=O)c1cnsn1 (stereo not drawn) | -24.9
86 | CN(C)c1ncnc2c1CCN(S(=O)(=O)c1ccccc1C(F)(F)F)C2 | 30.3
87 | CCC(C)Sc1ncc(-c2c(C#N)c(N)nc3c2COCC3)cn1 (stereo not drawn) | 29.9
88 | CC(C)(O)CCc1ccc(C(=O)N2CCN(CCS(C)(=O)=O)CC2)cc1 | 16.8
89 | COC[C@@]12CC[C@@H](N3CCOCC3)C[C@H]1CCN(c1cc(C)ccn1)C2 | 70.3
90 | Fc1ccc(-c2noc3c2CN(CC2CC2)CC3)cc1F | 52.7
91 | CC(C)CCNC(=O)Cc1cnc(-n2cccc2)s1 | 37.4
92 | Cc1noc(C)c1CCC(=O)N1CCCN(C)CC1 | 1.7

Row | Compound | INHIBITION [%]
93 | Cc1ncc(CNC2CC(=O)N(CCc3ccc(F)cc3)C2)n1C (stereo not drawn) | 14.5
94 | Cn1ccnc1-c1cccc(NC(=O)NCCCO)c1 | 10
95 | COc1c(NS(=O)(=O)c2ccc(C)c(C)c2)c(C)nn1C | 51.1
96 | COc1ccc(C(=O)C2CCCN(Cc3ccncc3)C2)c(OC)c1 (stereo not drawn) | -3.1
97 | COCCCNC(=O)Nc1c(C)cccc1C(C)C | -19.1
98 | CSCC(=O)N1C[C@@H]2CC[C@H]1CN(C1Cc3ccccc3C1)C2 | -69.3
99 | COc1ccc(C)cc1NC(=O)c1c(C)cn(C)c1CC(=O)O | -0.473
100 | CC(C)CN1CCC2(CCN(CC3CC3)CC2)C1=O | -7.24
101 | COC1(CNC(=O)NCCc2ccccc2)CCSC1 (stereo not drawn) | 8.31
102 | Cc1cc(=O)n2nc(Oc3cccc(C(N)=O)c3)sc2n1 | 3.84
103 | CN1[C@H](CN2CCCC2)C[C@@H]2CN(C(=O)Cc3ccsc3)CC[C@@H]21 | -8.51
104 | CCOCC1CN(S(=O)(=O)N(C)C)Cc2cnn(CC)c21 (stereo not drawn) | 29
105 | CSCC(=O)N1CCCCC1Cn1cc(C)cn1 (stereo not drawn) | -5.25
106 | O=C(C1CCN(c2nc3nc[nH]c(=O)c3s2)CC1)N1CCCCC1 | 37.4
107 | Cc1cccc(CNC2CC(=O)N(CCc3cccc(Cl)c3)C2)n1 (stereo not drawn) | -13
108 | CNc1nc(C(=O)N2CCN(c3ccc(Cl)c(Cl)c3)CC2)cs1 | 86.6
109 | CCOCc1ccc(CNc2nc(OC)ncc2Cl)cc1 | 35.4
110 | Cc1noc(C)c1CCC(=O)N1CCN(Cc2cscn2)CC1 | 1.7
111 | COc1ccc(C(=O)C2CCCN(CCc3ccccc3)C2)c(OC)c1 (stereo not drawn) | 71.3
112 | O=C1NCCO[C@H]2CN(C(=O)Cc3cccs3)CC[C@@H]12 | 14
113 | CC(NC(=O)C1=NN(C)C(=O)CC1)c1ccc(Cl)cc1 (stereo not drawn) | 20.9
